# High-throughput results from PubChem.
# A selection: hits, their analogues and other compounds. The true share with any hit is near 14%.
# Pf growth 48h – P. falciparum growth inhibition at 48 hours (one generation). P. falciparum luciferase growth in erythrocytes, 48 h. Potency, µM (titrated, usually from 28.7 µM), for the others: top-dose activity change, negative = inhibition, actives largely listed as inhibitors. 5.9% of 310,000 active; note: potency is the fitted concentration of half-maximal effect
#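 A one-generation exposure of luciferase-tagged malaria parasites in RPMI 1640/Albumax erythrocyte culture, 37 C and 5% CO2. Inhibition is inferred from decreased luminescence after adding detection reagent.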
# Pf growth 96h – P. falciparum growth inhibition at 96 hour, primary screen for plastid delayed-death inhibitors | P. falciparum luciferase reporter growth, 96 h | Potency, µM (top dose mostly 28.7 µM), for inactives: at the highest dose activity change, negative = inhibition, most hits filed as inhibitors | 6.9% of 320,000 active | AID 504834; note: potency is the fitted concentration of half-maximal effect
#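 Two parasite generations (96 h, 37 C, 5% CO2) of compound exposure in infected erythrocytes (0.05% parasitemia, 2% hematocrit). Luciferase-reporter P. falciparum; decreased luminescence indicates inhibited growth, aimed at apicoplast-acting delayed death.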
# Sm TGR inh – blocks Schistosoma mansoni thioredoxin glutathione reductase; Potency, µM (top dose mostly 114 µM), for the others: top-dose activity change, negative = inhibition, actives largely listed as inhibitors; purified TGR, DTNB reduction, TNB absorbance 405 nm; 3% of 360,000 active; AID 485364; Q962Y6; note: potency is the fitted concentration of half-maximal effect; nearly all actives have a fitted effect of over 60% in size
#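 TGR 20 nM + NADPH 100 uM (dispensed conc.), cpd preinc 15 min RT; start with NADPH (500 uM addition) then DTNB (15 mM addition). Kinetic TNB absorbance, 405 nm filter. Four-parameter Hill fit across titration.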
# HCMV inh – inhibitors of human cytomegalovirus | HFF cells, HCMV-luciferase reporter, 72 h; hits give low values | activity change, negative = inhibition, % at 57.5 µM | 4.5% of 410,000 active | AID 1259415; in the data active = activity change below about -60%; inconclusive = no clear call, values can overlap the other calls; inactive = above about -39%
#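 Two compound doses tested in HFFs infected with HCMV-luciferase, MOI 1 PFU/cell, 72 h at 37C. Lysate luminescence read with OneGlo; data normalized against buffer-only and 10uM Salinomycin inhibitor controls.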
# FBPA Giardia inh – inhibitors of Giardia lamblia fructose-1,6-bisphosphate aldolase. purified Giardia FBPA. Potency, µM (highest dose often 59.6 µM), without a hit: at the top dose activity, negative = inhibition, most hits filed as inhibitors. 0.71% of 290,000 active. AID 2451; note: potency is the fitted concentration of half-maximal effect; nearly all actives have a fitted effect of over 55% in size
# Target sequence (A8B2U2 whole entry, looked up): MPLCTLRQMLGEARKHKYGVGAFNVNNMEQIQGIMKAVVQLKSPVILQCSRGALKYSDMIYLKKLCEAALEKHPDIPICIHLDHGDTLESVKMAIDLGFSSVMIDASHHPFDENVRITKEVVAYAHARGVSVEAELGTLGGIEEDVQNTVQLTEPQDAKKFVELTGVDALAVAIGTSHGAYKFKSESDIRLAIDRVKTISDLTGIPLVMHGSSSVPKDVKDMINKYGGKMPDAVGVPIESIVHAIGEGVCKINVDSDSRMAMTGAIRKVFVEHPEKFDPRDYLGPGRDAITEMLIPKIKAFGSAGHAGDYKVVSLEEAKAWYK
#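 Giardia FBPA (40 nM reagent) was preincubated 10 min at RT with compound (up to 57.5 uM final), then substrate plus GAPDH/TPI/NAD/arsenate coupling system with diaphorase/resazurin was added; resorufin fluorescence (525/598 nm) was read after 20 min.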
# * hit, by the source's call; ? = inconclusive; . = no result shown; [ ] = another dose, or the depositor's remark. Unless noted, calls come from the whole dose curve; as a rule, active = well fitted curve in the direction sought with a large enough effect; inconclusive = small, poorly fitted or top-dose-only effect, or another doubt; inactive = no such curve, though single readings can be large; an effect the other way counts as inactive or inconclusive. % is set by controls: 0 for no effect and ±100 for the full control effect.
SMILES,Pf growth 48h,Pf growth 96h,Sm TGR inh,HCMV inh,FBPA Giardia inh
COc1cccc(C(=O)Nc2ccc3nc(SCC(=O)N(C)c4ccccc4)sc3c2)c1,.,.,0%,?,.
Cc1cccc(-c2nc(CS(=O)CC(=O)N3CC(C)CC(C)C3)c(C)o2)c1 (centres undefined),19%,-5%,35µM*,-30,10%
O=S1(=O)C=C(Sc2nnc(-c3ccccc3)o2)c2ccccc21,3.7µM*,2%,0.5µM*,.,-4%
CC(C)Oc1ccc(C(CCNCc2ccc(O)cc2)c2ccccc2)cc1 (centres undefined),1.2µM*,1.2µM*,6%,-19,-1%
COCCNC(=O)c1ccc(C2SCC(=O)N2Cc2ccco2)cc1 (centres undefined),-13%,?,22µM*,0,-5%
Cc1cc(C)cc(NC(=O)CN2C(=O)NC(Cc3c[nH]c4ccccc34)C2=O)c1 (centres undefined),.,.,.,0,.
COc1ccc2cc(/C(C)=N/NC(=S)Nc3cc(S(=O)(=O)N4CCOCC4)ccc3N3CCOCC3)ccc2c1,1.5µM*,?,.,.,2%
O=C(Nc1ccc(-n2cccn2)cc1)C1CCCCN1Cc1cccc2c1OCO2 (centres undefined),?,-1%,2%,-68*,8%
COc1ccc(-c2cc(=O)c3cc(OC)ccc3[nH]2)cc1,131%,67%,-1%,.,0%
C[C@H]1CN([C@@H](C)CO)C(=O)Cc2cc(NS(=O)(=O)c3ccc(Cl)cc3)ccc2O[C@@H]1CN(C)C(=O)Nc1cccc2ccccc12,.,.,.,-3,.
CCOc1ccc(CNC(=O)c2cnc3sc(N4CCCCCC4)nn3c2=O)cc1OC,.,.,2%,10,.
Cc1c(-n2cc(C(=O)c3cc(Cl)ccc3O)cc(C#N)c2=O)c(=O)n(-c2ccccc2)n1C,0%,0%,-2%,27,10%
CN(C)c1ncc(S(=O)(=O)c2ccccc2)c(N)n1,-1%,4%,16%,12,3%
CCO[C@@H]1OC(C(=O)N2CCCCCCC2)=C[C@H](c2csc3ccccc23)[C@H]1CCCO,8.3µM*,?,2%,-16,-11%
CCCCc1nnc(SCC(=O)Nc2nccs2)n1C,23%,10µM*,-20%,-27,-22%
O=S(=O)(c1c(F)cccc1F)N1CCN(C(=S)NCc2ccc3c(c2)OCO3)CC1,2.1µM*,2.1µM*,8%,-5,0%
CC(=O)Oc1ccc(N2C(=O)C3C(C2=O)C2C=CC3C23CC3)cc1[N+](=O)[O-] (centres undefined),-5%,?,18µM*,20,-1%
Cc1ccc(NC(=O)CCCn2c3ccccc3c(=O)c3cc(C)ccc32)c(Br)c1,.,.,-4%,?,.
CN(C)CCN(Cc1cc2cc3c(cc2[nH]c1=O)OCCO3)C(=S)NCC1CCCO1 (centres undefined),-2%,23%,.,6,-4%
Brc1nnc2n1-c1ccccc1Sc1ccccc1-2,12µM*,8.3µM*,-32%,-9,-6%
CCCCC(O)(CCN1CCOCC1)c1ccc(Cl)cc1 (centres undefined),.,?,35µM*,-16,-5%
CC(=O)c1ccc(S(=O)(=O)Nc2ccc(-c3ccc(N4CCCCC4)nn3)cc2)cc1,.,.,-6%,43,.
O=C(c1csnn1)N1CCC2(CCCN(c3ccncc3)C2)CC1,.,.,.,.,-2%
O=C(NCc1ccco1)c1cccn2c(=O)c3cc4ccccc4cc3nc12,.,?,0%,.,?
CC(=O)Nc1ccc(S(=O)(=O)N2CCN(c3cc(C)ccc3C)CC2)cc1,-20%,13µM*,0%,-19,0%
SMILES,Pf growth 48h,Pf growth 96h,Sm TGR inh,HCMV inh,FBPA Giardia inh
COc1cc2c(cc1OC)C(c1ccccc1)N(C(=O)c1ccccc1F)CC2 (centres undefined),.,?,1%,3,5%
Cc1nc2ccc(S(=O)(=O)CCC(=O)NCCc3ccccc3)cc2s1,.,.,.,8,.
COc1ccc(CNC(=O)COC(=O)c2cc(-c3ccco3)nc3ccccc23)cc1,.,3%,11µM*,.,-15%
C=CC(C)(C)c1[nH]cnc1/C=C1\NC(=O)C(C(C)C)NC1=O (centres undefined),?,2.1µM*,-34%,-2,-22%
Cc1cc(C(=O)COC(=O)c2ccc(O)cc2O)c(C)n1-c1ccccc1,124%,290%,1%,-12,.
COc1ccccc1C(c1nnnn1C(C)(C)C)N1CCCCCC1 (centres undefined),8.3µM*,.,?,4,-8%
NCCCC[C@@H](C(=O)NCCCCCCCCCCC(=O)N1CCNCC1)n1cc(CCO)nn1,?,?,-5%,-7,.
Cc1cc(C)nc(NC(=O)/C=C/c2cccs2)c1,117%,199%,3%,116,0%
CCC(C)NC(=O)[C@H](CSCc1ccccc1)N1Cc2ccccc2C1=O (some centres undefined),-7%,10µM*,-3%,?,2%
O=C(NC(=S)Nc1ccc(Cc2ccncc2)cc1)c1ccccc1F,?,11%,.,-99*,-22%
O=S(=O)(Nc1ccccn1)c1ccc(C2CCCCC2)cc1,-6%,9.3µM*,2%,116,10%
COc1ccc(-c2nnc(SCC(=O)c3ccc([N+](=O)[O-])cc3)o2)cc1OC,.,.,-2%,-3,.
CCN(CC)Cc1cc2[nH]c3c4ccc(Cl)cc4ncc3c2cc1OC,0.074µM*,0.093µM*,10%,73,-6%
OC(COCC(F)(F)C(F)(F)C(F)(F)C(F)F)Cn1c2ccc(Cl)cc2c2cc(Cl)ccc21 (centres undefined),1µM*,0.59µM*,-6%,.,-11%
O=C(O)CCSc1nnc(-c2ccc3c(c2)OCO3)o1,-18%,?,-26%,-75*,15%
CSc1ccc(-c2cc(=O)c3ccccc3o2)cc1,40%,?,0%,-72*,-5%
CCOc1ccc(C(=O)CCC(=O)O)cc1,7%,4%,-16%,-11,-2%
COc1cccc(NC(=O)Nc2nc(SC(C)(C)C)ns2)c1,?,-91%,13%,-95*,-1%
CCN1C(=O)C(CC(=O)Nc2ccc(F)cc2)N(Cc2ccco2)C1=S (centres undefined),?,?,?,-6,-6%
O=C(Cc1csc(-c2ccccc2)n1)NCc1ccco1,23%,40%,40µM*,-13,0%
Cc1ccc(C(=O)NCCCN2CCN(CCCNC(=O)c3ccc(C)cc3)CC2)cc1,.,.,.,-38,.
Cc1noc(C)c1NC(=O)N(C)C[C@H]1Oc2ccc(NS(=O)(=O)c3cccs3)cc2C(=O)N([C@H](C)CO)C[C@@H]1C,.,.,.,73,.
C=CCNC(=S)Nc1ccc(C)cc1[N+](=O)[O-],20%,?,40µM*,-23,-16%
